Here are results for 28 compounds from PubChem BioAssay (Tox21).

Records with an inconclusive call do not appear. The source made the active and inactive calls. Calls come from the whole dose curve; as a rule, active = well fitted inhibition curve with a large enough effect in the repeat runs; inconclusive = weak or mixed curves; inactive = flat fitted curve, though single readings scatter.
% is set by controls: 0 for no effect and ±100 for the full control effect; potency is the fitted concentration of half-maximal effect.

Luciferin 4-monooxygenase (Photinus pyralis), sequence (P08659 whole entry, looked up): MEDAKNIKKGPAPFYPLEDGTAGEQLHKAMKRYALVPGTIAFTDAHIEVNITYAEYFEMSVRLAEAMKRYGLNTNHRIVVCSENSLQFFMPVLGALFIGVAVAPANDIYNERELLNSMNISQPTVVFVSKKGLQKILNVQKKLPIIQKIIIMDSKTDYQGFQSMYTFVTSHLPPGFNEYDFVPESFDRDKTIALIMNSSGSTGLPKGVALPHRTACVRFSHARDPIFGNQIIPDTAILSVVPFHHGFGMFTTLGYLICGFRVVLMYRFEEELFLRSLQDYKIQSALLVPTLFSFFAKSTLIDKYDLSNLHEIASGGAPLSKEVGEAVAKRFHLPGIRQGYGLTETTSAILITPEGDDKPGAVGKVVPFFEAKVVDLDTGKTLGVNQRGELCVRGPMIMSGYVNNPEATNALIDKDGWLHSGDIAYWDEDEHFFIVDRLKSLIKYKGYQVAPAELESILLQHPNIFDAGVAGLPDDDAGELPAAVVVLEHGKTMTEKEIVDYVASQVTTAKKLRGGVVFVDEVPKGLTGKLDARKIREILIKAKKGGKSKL

The assay has as its target Luciferin 4-monooxygenase (Photinus pyralis) (UniProt P08659). Briefly: qHTS assay to identify small molecule inhibitors of firefly luciferase (AID 1224835). Note: nearly all actives have a fitted effect of over 25% in size. As to conditions: purified P. pyralis luciferase, luminescence inhibition; series mostly up to 115 µM; activity change, negative = inhibition: at the top concentration. The gist of the method:
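Biochemical qHTS: compounds run as interplate titrations against purified firefly enzyme, with D-luciferin and ATP each at its KM concentration. Light output recorded by CCD imaging.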
In general terms: In qHTS, concentration-response curves come from the screen itself.
For `CSc1cnc(C)cn1`, the “activity change, negative = inhibition” value was -0.249% [at 300 µM] (inactive).

As for `CC1=NC(C)OC1C` (stereo not drawn), the “activity change, negative = inhibition” value is -0.141% (inactive).

Regarding `C=CC(=O)OCC(CO)(COCC(COC(=O)C=C)(COC(=O)C=C)COC(=O)C=C)COC(=O)C=C`, the “activity change, negative = inhibition” value was 0.752% (inactive).

Turning to `CN1CCN(CCC(=O)N2c3ccccc3Sc3ccc(C(F)(F)F)cc32)CC1`, the “activity change, negative = inhibition” value is 0.0039% [at 52.9 µM] (inactive).

Turning to `O=C1CCCc2c1cc1ccc3cccc4ccc2c1c34`, the Potency is 11.4 µM (active).

Take `COc1cc(-c2ccc(N=C=O)c(OC)c2)ccc1N=C=O`: the “activity change, negative = inhibition” value was 0% [at 52.9 µM] (inactive).

With `Oc1c(Cl)cc(Cl)c2cccnc12`, the “activity change, negative = inhibition” value was -2.23% [at 52.9 µM] (inactive).

For the compound `Nc1ccccc1O`, the “activity change, negative = inhibition” value was -9.77% (inactive).

On to `O=C1CCCCCN1SSN1CCCCCC1=O`, for which the “activity change, negative = inhibition” value was -6.57% (inactive).

Take `C=CC(=O)OCC(CO)(COC(=O)C=C)COC(=O)C=C`: the Potency result is “inactive”.

`Cc1cc(O)c(Cl)c(C)c1Cl`: the “activity change, negative = inhibition” value is -7.38% (inactive).

On to `Oc1ccc(N=Nc2ccccc2)cc1`, for which the Potency was 9.06 µM (active).

`O=C(Nc1cccc([N+](=O)[O-])c1)c1cc2ccccc2cc1O`: the Potency is 1.59 µM (active).

For the compound `NNc1nc(-c2ccccc2)cs1`, the Potency is 32.6 µM (active).

Turning to `c1cc(C(c2ccc(OCC3CO3)cc2)c2ccc(OCC3CO3)cc2)ccc1OCC1CO1` (stereo not drawn), the “activity change, negative = inhibition” value is -5.94% (inactive).

For the compound `CN(C/C=C/C#CC(C)(C)C)Cc1cccc2ccccc12`, the “activity change, negative = inhibition” value was -1.66% [at 52.9 µM] (inactive).

As for `CCCCCOc1ccccc1/C(=C\SC)n1ccnc1`, the “activity change, negative = inhibition” value was -0.209% [at 52.9 µM] (inactive).

Turning to `CCCCCCCC/C=C\CCCCCCCCOCCO`, the “activity change, negative = inhibition” value was 1.84% (inactive).

In the case of `CC(C)(C)NC(=O)[C@@H]1C[C@@H]2CCCC[C@@H]2CN1C[C@@H](O)[C@H](Cc1ccccc1)NC(=O)[C@H](CC(N)=O)NC(=O)c1ccc2ccccc2n1`, the “activity change, negative = inhibition” value is 3.73% (inactive).

For `CCCCN(CCCC)C(=O)N(CCCC)CCCC`, the “activity change, negative = inhibition” value is 0.328% (inactive).

Turning to `CCCCCCCCCCCC(=O)NCCCN(C)C`, the “activity change, negative = inhibition” value is 0.103% (inactive).

Take `CC(NN)c1ccccc1` (stereo not drawn): the activity change, negative = inhibition was -10.4% [at 23.6 µM] (inactive).

`CCN(Cc1cccnc1)C(=O)c1cccc(Cl)c1[C@]1(C)C(=O)N(Cc2ccc(OC)cc2OC)c2ccc(Cl)cc21`: the “activity change, negative = inhibition” value is -0.605% (inactive).

For `N/C(=N\N=C\c1ccc(Cl)cc1)N/N=C/c1ccc(Cl)cc1`, the Potency was 9.77 µM (active).

As to `COC(=O)c1cc(Cl)ccc1OC`, the “activity change, negative = inhibition” value was 0.503% [at 52.9 µM] (inactive).

`C=C(C)C(=O)OCC[N+](C)(C)C`: the “activity change, negative = inhibition” value was 0.7% (inactive).

Consider `CC(C)(C)C1CCC(CC2=C(O)c3ccccc3C(=O)C2=O)CC1` (stereo not drawn), for which the “activity change, negative = inhibition” value was -1.49% [at 52.9 µM] (inactive).

Take `Clc1ccc2cc3ccccc3cc2c1`: the “activity change, negative = inhibition” value was -8.39% (inactive).
